# Measured values as given in the supplement of paper PMC10849652.
# About 7,900 targets were measured; listed, in parts, are those with a hit and a random draw of the rest. About 0.6% of all pairs of compound and target were hits. Values without a mark were called inactive.
# Key:
# Test in all cases: log2 fold change, soluble protein after heating vs DMSO (PISA); higher = thermal stabilisation; K562 cells, 10 uM, 30 min; active = over 0.2 and 3.5 SD of the protein, either way, in both replicates (recomputed)
# [1] = compound: C1COCCN1CCN2C3=CC=CC=C3N=C2NC(=O)C4=CC(=CC=C4)[N+](=O)[O-] [IRAK-1-4 Inhibitor I]
# Procedure, shortened: (§1)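 K562 cells (2×10^6 cells/mL) were treated with 10 μM compound for 30 min, and aliquots were heated for 3 min over 48°C-58°C. Pooled aliquots were extracted in PBS with 0.5% NP-40 at 4°C, and the supernatant after 21,000xg for 90 min was measured by TMTpro 16plex LC-MS/MS with channel sums equalised. Reported thermal stability, relative to control samples and from duplicates, is a log2 fold change.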
# [2] = compound: C=CC(=O)N1CCC[C@@H](n2nc(-c3ccc(Oc4ccccc4)cc3)c3c(N)ncnc32)C1 [ibrutinib]
# Procedure, shortened: as §1
# [3] = compound: CC(=O)c1cnc2ccc(-c3cc(Cl)c(O)c(Cl)c3)nc2c1N[C@H]1CC[C@H](CN(C)C)CC1
# Procedure, shortened: as §1
# [4] = compound: CC(C)(C)Cn1c(N)nc2ccc(-c3[nH]c(C(C)(C)C)nc3-c3ccc(F)cc3)nc21 [ralimetinib]
# Procedure, shortened: as §1
# [5] = compound: CC(C)(O)CC(=O)NCCn1ccc2ncnc(Nc3ccc(Oc4cccc(C(F)(F)F)c4)c(Cl)c3)c21
# Procedure, shortened: as §1
# [6] = compound: CC(C)C1=C2N=C(C=C(N2N=C1)NCC3=CC=CC=C3)NCCCCCCN
# Procedure, shortened: as §1
# [7] = compound: CC(C)C[C@@H](C=O)NC(=O)[C@H](CC(C)C)NC(=O)[C@H](CC(C)C)NC(=O)OCc1ccccc1
# Procedure, shortened: as §1
# [8] = compound: CC(C)N(C[C@H]1O[C@@H](n2cnc3c(N)ncnc32)[C@H](O)[C@@H]1O)[C@H]1C[C@@H](CCc2nc3cc(C(C)(C)C)ccc3[nH]2)C1 [pinometostat]
# Procedure, shortened: as §1
# [9] = compound: CC1=C(C(CC(=O)N1)C2=CC=C(C=C2)C(F)(F)F)C(=O)NC3=C(C=C4C(=C3)C=NN4)F
# Procedure, shortened: as §1
# [10] = compound: CC1=C(C2=C(C=C1)C(=O)C3=CC=CC=C3N2CCCN)C
# Procedure, shortened: as §1
# Chain of UniProt O43242 (O43242 whole entry, looked up): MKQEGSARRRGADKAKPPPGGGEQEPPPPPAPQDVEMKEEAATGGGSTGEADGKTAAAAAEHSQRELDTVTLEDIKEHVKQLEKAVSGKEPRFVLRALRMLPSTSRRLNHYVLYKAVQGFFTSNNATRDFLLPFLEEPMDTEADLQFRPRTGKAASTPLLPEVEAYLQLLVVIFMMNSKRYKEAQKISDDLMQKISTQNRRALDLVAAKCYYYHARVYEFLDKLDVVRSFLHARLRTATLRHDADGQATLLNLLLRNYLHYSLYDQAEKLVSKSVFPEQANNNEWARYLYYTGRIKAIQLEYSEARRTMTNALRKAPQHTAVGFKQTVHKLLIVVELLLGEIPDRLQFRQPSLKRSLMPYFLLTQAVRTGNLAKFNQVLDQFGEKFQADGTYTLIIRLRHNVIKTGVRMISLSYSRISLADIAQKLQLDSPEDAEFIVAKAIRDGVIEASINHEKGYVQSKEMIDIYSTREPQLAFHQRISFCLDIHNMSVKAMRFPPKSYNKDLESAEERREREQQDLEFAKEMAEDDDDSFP
# Chain of UniProt P28072 (P28072 whole entry, looked up): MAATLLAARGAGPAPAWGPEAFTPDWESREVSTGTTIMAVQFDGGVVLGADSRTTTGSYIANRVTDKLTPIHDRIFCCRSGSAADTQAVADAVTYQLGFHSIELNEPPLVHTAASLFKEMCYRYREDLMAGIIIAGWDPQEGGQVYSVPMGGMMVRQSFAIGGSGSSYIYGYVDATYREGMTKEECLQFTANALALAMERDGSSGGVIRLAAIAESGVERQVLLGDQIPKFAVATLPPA
# Chain of UniProt O95997 (O95997 whole entry, looked up): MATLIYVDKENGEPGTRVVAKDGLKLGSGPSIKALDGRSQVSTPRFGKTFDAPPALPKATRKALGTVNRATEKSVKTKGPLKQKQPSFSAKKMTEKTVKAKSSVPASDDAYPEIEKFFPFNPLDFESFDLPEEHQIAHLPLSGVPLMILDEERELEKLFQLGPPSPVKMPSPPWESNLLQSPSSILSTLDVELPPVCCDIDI
# Chain of UniProt O60256 (O60256 whole entry, looked up): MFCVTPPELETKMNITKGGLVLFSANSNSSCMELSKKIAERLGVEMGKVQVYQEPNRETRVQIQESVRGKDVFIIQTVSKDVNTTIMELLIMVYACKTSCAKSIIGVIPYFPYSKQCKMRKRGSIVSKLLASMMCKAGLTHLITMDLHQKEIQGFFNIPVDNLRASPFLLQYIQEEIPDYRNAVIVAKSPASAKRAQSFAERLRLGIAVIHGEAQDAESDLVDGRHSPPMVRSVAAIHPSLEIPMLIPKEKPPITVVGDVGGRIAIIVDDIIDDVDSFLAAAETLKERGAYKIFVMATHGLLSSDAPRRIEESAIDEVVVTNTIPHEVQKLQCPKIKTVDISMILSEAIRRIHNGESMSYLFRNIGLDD
# Chain of UniProt P06454 (P06454 whole entry, looked up): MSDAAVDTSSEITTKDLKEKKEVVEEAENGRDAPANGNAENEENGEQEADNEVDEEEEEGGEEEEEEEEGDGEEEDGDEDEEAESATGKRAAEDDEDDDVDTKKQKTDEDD
# Chain of UniProt O94806 (O94806 whole entry, looked up): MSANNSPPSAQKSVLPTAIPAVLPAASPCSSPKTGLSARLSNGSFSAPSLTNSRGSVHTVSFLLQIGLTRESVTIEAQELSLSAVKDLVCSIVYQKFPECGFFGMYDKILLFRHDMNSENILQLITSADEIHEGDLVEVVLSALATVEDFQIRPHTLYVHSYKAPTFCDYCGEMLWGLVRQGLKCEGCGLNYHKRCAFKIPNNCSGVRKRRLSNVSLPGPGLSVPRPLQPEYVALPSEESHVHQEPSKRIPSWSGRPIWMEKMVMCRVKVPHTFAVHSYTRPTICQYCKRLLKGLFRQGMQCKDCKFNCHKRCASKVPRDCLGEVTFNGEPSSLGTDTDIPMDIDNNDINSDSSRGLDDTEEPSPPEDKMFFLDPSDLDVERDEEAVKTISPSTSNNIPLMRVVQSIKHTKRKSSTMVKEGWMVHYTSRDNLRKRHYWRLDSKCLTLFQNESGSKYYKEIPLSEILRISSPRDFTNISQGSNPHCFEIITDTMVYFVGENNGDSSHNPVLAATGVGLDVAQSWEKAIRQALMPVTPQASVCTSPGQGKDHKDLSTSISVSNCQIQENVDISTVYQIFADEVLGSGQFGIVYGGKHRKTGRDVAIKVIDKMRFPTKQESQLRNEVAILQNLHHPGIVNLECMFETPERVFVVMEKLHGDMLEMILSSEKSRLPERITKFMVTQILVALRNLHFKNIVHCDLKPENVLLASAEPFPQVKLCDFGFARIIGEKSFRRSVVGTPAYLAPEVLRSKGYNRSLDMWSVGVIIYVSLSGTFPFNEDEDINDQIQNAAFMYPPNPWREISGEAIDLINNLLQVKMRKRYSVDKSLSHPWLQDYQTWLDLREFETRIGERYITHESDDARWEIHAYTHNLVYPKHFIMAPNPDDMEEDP
# Chain of UniProt Q8TCG2 (Q8TCG2 whole entry, looked up): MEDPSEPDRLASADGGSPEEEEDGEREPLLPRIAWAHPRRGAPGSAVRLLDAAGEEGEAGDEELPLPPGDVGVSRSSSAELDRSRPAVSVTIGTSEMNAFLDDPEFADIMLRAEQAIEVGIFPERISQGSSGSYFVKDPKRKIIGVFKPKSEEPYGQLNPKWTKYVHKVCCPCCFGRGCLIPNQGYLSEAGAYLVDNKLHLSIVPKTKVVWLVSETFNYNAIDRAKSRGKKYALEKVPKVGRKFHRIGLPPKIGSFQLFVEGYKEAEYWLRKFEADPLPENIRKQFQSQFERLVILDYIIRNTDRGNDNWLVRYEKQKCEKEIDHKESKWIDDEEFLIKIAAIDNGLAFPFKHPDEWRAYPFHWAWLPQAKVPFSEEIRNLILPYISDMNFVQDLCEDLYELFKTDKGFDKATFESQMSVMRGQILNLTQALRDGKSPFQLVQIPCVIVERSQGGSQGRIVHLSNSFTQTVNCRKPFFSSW
# Chain of UniProt Q9BZL4 (Q9BZL4 whole entry, looked up): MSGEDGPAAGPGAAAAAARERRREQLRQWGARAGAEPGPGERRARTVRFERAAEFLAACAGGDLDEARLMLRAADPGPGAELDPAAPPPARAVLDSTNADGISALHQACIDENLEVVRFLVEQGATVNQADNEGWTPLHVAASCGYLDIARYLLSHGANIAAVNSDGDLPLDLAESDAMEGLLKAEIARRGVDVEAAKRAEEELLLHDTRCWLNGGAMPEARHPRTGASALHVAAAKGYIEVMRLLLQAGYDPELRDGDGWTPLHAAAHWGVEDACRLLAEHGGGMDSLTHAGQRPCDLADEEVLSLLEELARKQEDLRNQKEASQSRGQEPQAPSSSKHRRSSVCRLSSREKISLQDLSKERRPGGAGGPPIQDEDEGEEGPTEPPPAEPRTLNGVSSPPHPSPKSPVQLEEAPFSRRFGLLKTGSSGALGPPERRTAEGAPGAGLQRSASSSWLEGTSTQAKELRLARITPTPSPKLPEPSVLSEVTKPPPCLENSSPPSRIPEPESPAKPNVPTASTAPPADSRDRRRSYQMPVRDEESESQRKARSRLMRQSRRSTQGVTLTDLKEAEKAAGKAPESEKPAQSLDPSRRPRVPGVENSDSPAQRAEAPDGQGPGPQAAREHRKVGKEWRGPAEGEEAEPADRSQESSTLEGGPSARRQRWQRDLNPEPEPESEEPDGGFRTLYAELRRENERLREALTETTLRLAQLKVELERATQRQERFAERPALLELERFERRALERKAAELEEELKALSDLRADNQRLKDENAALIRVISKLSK
# Chain of UniProt P28065 (P28065 whole entry, looked up): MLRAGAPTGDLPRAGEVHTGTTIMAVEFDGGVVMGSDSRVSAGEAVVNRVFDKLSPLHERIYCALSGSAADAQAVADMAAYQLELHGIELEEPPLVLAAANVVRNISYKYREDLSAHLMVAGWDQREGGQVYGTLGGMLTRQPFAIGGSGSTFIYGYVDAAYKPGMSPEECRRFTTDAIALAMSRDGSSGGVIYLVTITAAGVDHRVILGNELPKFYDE
# Chain of UniProt Q86TB9 (Q86TB9 whole entry, looked up): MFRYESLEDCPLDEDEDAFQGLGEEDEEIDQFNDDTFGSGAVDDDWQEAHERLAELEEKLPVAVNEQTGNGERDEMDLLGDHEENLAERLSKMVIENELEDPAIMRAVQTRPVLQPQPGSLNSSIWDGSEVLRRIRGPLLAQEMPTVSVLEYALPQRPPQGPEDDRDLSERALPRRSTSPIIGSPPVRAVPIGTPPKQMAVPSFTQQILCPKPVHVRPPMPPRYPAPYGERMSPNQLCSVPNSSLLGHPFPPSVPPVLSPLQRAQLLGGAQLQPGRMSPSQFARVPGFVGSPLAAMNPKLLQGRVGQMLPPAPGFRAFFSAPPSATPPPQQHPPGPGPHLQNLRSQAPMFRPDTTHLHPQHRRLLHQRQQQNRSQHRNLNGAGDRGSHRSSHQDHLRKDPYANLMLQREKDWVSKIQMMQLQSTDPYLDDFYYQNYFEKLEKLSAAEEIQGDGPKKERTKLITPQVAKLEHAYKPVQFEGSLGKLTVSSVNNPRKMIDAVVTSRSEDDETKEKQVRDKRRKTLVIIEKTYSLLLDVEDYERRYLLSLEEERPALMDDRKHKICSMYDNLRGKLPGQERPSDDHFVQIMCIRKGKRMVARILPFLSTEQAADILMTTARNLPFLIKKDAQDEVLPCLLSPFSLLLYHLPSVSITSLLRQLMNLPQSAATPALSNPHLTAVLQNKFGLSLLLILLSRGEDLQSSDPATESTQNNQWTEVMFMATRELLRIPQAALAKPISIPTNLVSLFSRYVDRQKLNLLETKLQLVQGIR
# Chain of UniProt Q15126 (Q15126 whole entry, looked up): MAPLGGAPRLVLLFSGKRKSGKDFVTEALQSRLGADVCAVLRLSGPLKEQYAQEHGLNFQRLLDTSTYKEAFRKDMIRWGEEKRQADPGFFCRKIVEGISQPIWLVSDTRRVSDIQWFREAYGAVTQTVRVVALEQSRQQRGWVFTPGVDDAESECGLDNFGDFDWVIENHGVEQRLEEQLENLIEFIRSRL
# Chain of UniProt Q6EEV4 (Q6EEV4 whole entry, looked up): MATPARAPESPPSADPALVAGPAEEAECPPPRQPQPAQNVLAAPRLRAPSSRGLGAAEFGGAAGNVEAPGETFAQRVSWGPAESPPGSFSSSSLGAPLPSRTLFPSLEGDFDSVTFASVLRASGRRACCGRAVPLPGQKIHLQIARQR
Target,log2 fold change [1],log2 fold change [2],log2 fold change [3],log2 fold change [4],log2 fold change [5],log2 fold change [6],log2 fold change [7],log2 fold change [8],log2 fold change [9],log2 fold change [10]
PSMB6 (UniProt P28072),-0.007,-0.025,0.049,-0.045,0.045,0.129,0.4 (active),-0.053,0.046,0
PIP4P1 isoform 2 (UniProt Q86T03),-0.011,0.003,-0.002,0.003,-0.004,-0.329 (active),0.022,-0.031,0.131,-0.062
PCF11 (UniProt O94913),0.002,-0.255,-0.093,-0.104,–,–,-0.083,-0.058,–,–
PIKFYVE (UniProt Q9Y2I7),-0.032,-0.097,-0.07,-0.002,-0.145,-0.256,0.063,0.006,0.034,0.012
PATL1 (UniProt Q86TB9),-0.026,-0.173,-0.312,0.079,-0.024,-0.298,0.033,0.143,–,0.038
PTMA (UniProt P06454),0.034,0.049,0.127,0.251,-0.133,0.085,-0.289,-0.092,0.063,-0.021
PI4K2B (UniProt Q8TCG2),0.035,-0.004,0.042,-0.04,–,-0.131,-0.017,0.053,0.135,0.003
PLCG1 isoform 2 (UniProt P19174),-0.079,0.03,0.041,-0.042,-0.362 (active),-0.23,0.007,0.069,0.023,-0.027
PCBP2 (UniProt F8VRH0),0.118,0.057,-0.092,–,-0.263,0.123,–,0.022,0.089,-0.113
PIK3CD (UniProt O00329),0.005,-0.137,0.237,0.032,-0.391,0.104,0.116,-0.024,–,0.259
POLR2M (UniProt Q6EEV4),-0.014,-0.075,-0.027,–,-0.091,0.128,–,0.005,0.139,0.209
PTTG1IP (UniProt P53801),-0.122,0.028,-0.004,–,-0.031,0.029,–,0.028,0.084,-0.119
PRPSAP2 (UniProt O60256),0.02,0.008,0.074,-0.013,0.003,0.035,-0.017,-0.003,0.033,0.063
PCTP (UniProt Q9UKL6),-0.009,-0.018,0.054,-0.081,-0.091,-0.266 (active),-0.012,-0.013,0.04,0.005
PPP2R5C isoform 4 (UniProt Q13362),0.027,-0.051,0.019,-0.15,-0.07,-0.02,0.034,0.043,0.016,-0.032
PIGH (UniProt Q14442),-0.207,0.022,-0.004,-0.017,0.023,0.014,-0.004,0.139,–,0.096
PUF60 (UniProt Q9UHX1),-0.11,-0.018,-0.352 (active),0.049,-0.016,-0.235 (active),-0.003,-0.016,0.001,0.016
PSMB9 (UniProt P28065),0.091,0.511,0.031,–,-0.01,0.205,–,0.069,–,–
PDS5B (UniProt Q9NTI5),-0.184,-0.102,-0.052,-0.01,-0.093,-0.166,0.124,0.093,-0.078,0.02
PIGG (UniProt Q5H8A4),0.004,-0.039,-0.032,0.168,0.015,-0.046,0.005,0.027,0.011,0.018

Target,log2 fold change [1],log2 fold change [2],log2 fold change [3],log2 fold change [4],log2 fold change [5],log2 fold change [6],log2 fold change [7],log2 fold change [8],log2 fold change [9],log2 fold change [10]
PSMB4 (UniProt P28070),-0.021,0.006,0.044,-0.008,0.045,0.065,-0.043,0.03,0.013,0.018
QRICH1 (UniProt Q2TAL8),-0.108,-0.024,0.048,0.055,-0.237,-0.321,0.08,0.026,0.029,-0.08
POTEI (UniProt P0CG38),-0.176,0.046,0.052,0.003,0.015,0.059,-0.025,-0.179,0.021,0.012
PSMD13 (UniProt Q9UNM6),-0.048,-0.039,0.048,-0.021,0,0.009,-0.265 (active),0.09,0.049,0.032
PGK2 (UniProt P07205),0.039,-0.003,0.004,-0.07,0.008,–,0.063,-0.032,0.096,-0.037
PTPN23 (UniProt Q9H3S7),-0.008,-0.052,-0.044,0.013,-0.061,-0.095,0.038,-0.009,-0.036,0.046
PNPLA4 (UniProt P41247),-0.094,0.012,0.005,-0.022,–,0.115,0.209,0.049,0.054,-0.025
POLR2G (UniProt P62487),0.001,0.078,0.329 (active),-0.052,-0.011,0.371 (active),0.012,-0.044,-0.053,0.268
PTTG1 (UniProt O95997),-0.026,-0.017,0.057,-0.069,-0.03,-0.002,0.393 (active),0.036,0.055,-0.084
PDE4A (UniProt P27815),0,0.249,0.077,-0.056,0.106,0.029,0.04,0.019,–,-0.077
POLA1 (UniProt P09884),-0.034,-0.06,-0.02,-0.018,-0.066,-0.151,0.005,-0.027,-0.044,-0.066
PRKAR2A (UniProt P13861),0.006,0.013,-0.696 (active),0.047,-0.036,-0.002,-0.023,0.074,-0.06,0.058
PSMC3 (UniProt P17980),-0.041,-0.021,0.023,0.016,0.007,0.048,-0.213,0.025,0.053,0.023
PSMD3 (UniProt O43242),-0.025,-0.031,0.044,0.023,-0.033,0.01,-0.22 (active),0.067,0.016,0.039
POLR2E (UniProt P19388),-0.106,-0.012,0.218,-0.041,-0.061,0.081,0.065,0.108,-0.055,-0.014
PURA (UniProt Q00577),-0.151,0.096,0.169,0.064,0.276,0.129,0.079,0.087,-0.005,-0.792 (active)
POGLUT1 (UniProt Q8NBL1),-0.032,-0.03,-0.047,0.162,0.058,0.055,-0.106,0.026,0.009,0.016
PDE4DIP isoform 4 (UniProt Q5VU43),-0.006,0.001,0.045,0.011,-0.08,0.035,0.087,-0.05,0.069,0.088
PRKD3 (UniProt O94806),0.189,0.059,-2.06 (active),-0.089,–,-0.129,0.06,0.266,–,–
PLCXD1 (UniProt Q9NUJ7),–,0.021,–,0.113,–,–,0.175,–,–,–

Target,log2 fold change [1],log2 fold change [2],log2 fold change [3],log2 fold change [4],log2 fold change [5],log2 fold change [6],log2 fold change [7],log2 fold change [8],log2 fold change [9],log2 fold change [10]
PRR14L (UniProt Q5THK1),–,–,-0.104,–,–,–,–,–,0.015,0.008
PCNX1 (UniProt Q96RV3),–,0.008,–,–,0.005,–,–,–,0.015,0.143
POLB (UniProt P06746),–,–,–,0.14,-0.222,0.091,0.143,–,-0.168,0.175
PDE4DIP (UniProt E9PS60),-0.183,–,–,–,–,0.171,–,0.178,–,–
PMS2CL (UniProt Q68D20),–,–,–,-0.21,-0.042,–,-0.258,–,0.231,–
PRKCE (UniProt Q02156),-0.02,-0.013,-0.468 (active),–,-0.026,-0.153,–,-0.051,-0.059,-0.009
PPP1R12C (UniProt Q9BZL4),–,-0.024,–,-0.028,0.045,-0.126,-0.041,–,-0.291,-0.157
PHRF1 (UniProt Q9P1Y6),–,–,–,-0.144,–,0.718 (active),0.119,–,–,–
PMVK (UniProt Q15126),–,-0.039,-0.069,–,-0.072,-0.195,–,–,0.15,0.061
PEX5 isoform 4 (UniProt P50542),–,–,-0.035,0.145,0.038,0.066,0.123,–,–,-0.072
PRKX (UniProt P51817),–,-0.005,–,–,–,-0.274,–,–,–,–
PUF60 isoform 2 (UniProt Q9UHX1),–,0.035,-0.329,0.25,–,–,-0.203,–,–,-0.052
PSMC3 (UniProt E9PLG2),-0.064,-0.051,–,–,0.167,–,–,-0.1,–,-0.155
PHC3 isoform 7 (UniProt Q8NDX5),-0.377,-0.159,–,–,-0.25,-0.219,–,-0.11,0.021,–
PSMD8 (UniProt K7ERW6),0.018,–,–,–,–,–,–,0.001,–,0.037
PUM1 (UniProt Q14671),0.101,–,-0.038,–,–,-0.226,–,0.073,–,0.139
PRKD2 (UniProt M0R346),–,-0.096,–,–,-0.273,–,–,–,–,–
PTP4A3 (UniProt O75365),–,0.079,–,–,–,–,–,–,–,–
PAN2 (UniProt Q504Q3),–,-0.134,–,–,–,–,–,–,0.099,–
POGZ (UniProt Q7Z3K3),-0.133,–,-0.183,0.083,-0.035,0.066,0.038,-0.05,–,-0.826 (active)
